Screening results as filed in PubChem.
Rows were chosen to be rich in hits. Some 4.2% of all compounds tested hit in one or more screens of this group.
USP28 inh: inhibitors of human USP28 deubiquitinase; Q96RU2; purified USP28, Ub-rhodamine cleavage fluorescence, 30 min; inhibition, % at 25 µM; actives 3% (n = 47,000); AID 1645857
OTUD3 inh: human OTUD3 deubiquitinase inhibition. Q5T2D3. purified OTUD3, Ub-rhodamine fluorescence, 2 h. inhibition, % at 25 µM. actives 0.7% (n = 47,000)
Target sequence (Q5T2D3 whole entry, looked up): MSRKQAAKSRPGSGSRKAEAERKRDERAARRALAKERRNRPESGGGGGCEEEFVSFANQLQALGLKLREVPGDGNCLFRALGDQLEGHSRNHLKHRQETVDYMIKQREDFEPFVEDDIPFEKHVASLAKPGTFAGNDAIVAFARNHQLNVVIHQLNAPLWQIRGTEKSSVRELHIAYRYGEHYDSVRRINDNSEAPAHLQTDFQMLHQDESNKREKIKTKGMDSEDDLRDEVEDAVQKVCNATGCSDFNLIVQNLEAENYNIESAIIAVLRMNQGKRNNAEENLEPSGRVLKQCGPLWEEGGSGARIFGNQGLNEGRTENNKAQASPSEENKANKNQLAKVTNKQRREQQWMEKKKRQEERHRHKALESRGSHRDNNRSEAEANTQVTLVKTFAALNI
UCHL1 block: blocks human UCHL1 ubiquitin-rhodamine cleavage; P09936; purified UCHL1, Ub-rhodamine cleavage fluorescence; inhibition, % at 20 µM; actives 0.2% (n = 47,000); AID 1645859
USP7 block: human USP7 deubiquitinase inhibition; AID 1645854; actives 0.3% (n = 47,000); purified USP7, Ub-rhodamine cleavage fluorescence; Q93009; inhibition, % at 20 µM
USP10 block: human USP10 deubiquitinase inhibition | Q14694 | purified USP10, Ub-rhodamine fluorescence, 60 min | inhibition, % at 20 µM | actives 1.1% (n = 47,000) | AID 1645856
Starred values were filed as active, the others as inactive. No stated cut-off is given here; in the data, active means inhibition above about 30%; inactive means the rest.

Results for Cc1cccc(N2CCN(CCNC(=O)c3cc4c(s3)CS(=O)(=O)C4)CC2)c1C ?
USP28 inh: 40*; OTUD3 inh: -11; UCHL1 block: -4; USP7 block: -4; USP10 block: -4

What do the screens show for `Cc1ccc(CNC(=O)[C@H](C)NC(=O)N2CCn3c2nc2ccccc23)cc1`?
USP28 inh: 47*; OTUD3 inh: 21; UCHL1 block: -1; USP7 block: 1; USP10 block: 3

What do the screens show for `COc1ccccc1CNC(=O)Cn1cnc2c(-c3ccccc3)csc2c1=O`?
USP28 inh: 20; OTUD3 inh: 8; UCHL1 block: 5; USP7 block: 15; USP10 block: 40*

How did CCOC(=O)c1cc(NC(=O)c2ccc(F)cc2)ccc1N1CCOCC1 do in these assays?
OTUD3 inh: -2; UCHL1 block: -1; USP7 block: -4; USP10 block: -3

How did Cc1ccccc1-c1noc(COc2ccc(C(N)=O)cc2)n1 do in these assays?
USP28 inh: 40*; OTUD3 inh: -9; UCHL1 block: -4; USP10 block: -5

How did C[C@@H]1O[C@@H](O[C@H]2[C@H](O[C@H]3[C@H](O[C@H]4CC[C@@]5(C)[C@@H](CC[C@]6(C)[C@@H]5CC=C5[C@@H]7CC(C)(C)CC(=O)[C@]7(C)CC[C@]56C)[C@@]4(C)CO)O[C@H](C(=O)O)[C@@H](O)[C@@H]3O)OC[C@@H](O)[C@@H]2O)[C@H](O)[C@H](O)[C@H]1O do in these assays?
USP28 inh: 49*; OTUD3 inh: 19; UCHL1 block: 2; USP7 block: 15; USP10 block: 14

What do the screens show for `O=C1c2ccccc2C(=O)c2c(O)c(O)cc(O)c21`?
USP28 inh: -43; OTUD3 inh: -140; UCHL1 block: 45*; USP7 block: 2; USP10 block: -3

How did C[C@@H](NC(=O)C1CCCCC1)c1nc2cc(-c3ccccc3F)ncn2n1 do in these assays?
USP28 inh: 4; OTUD3 inh: 3; UCHL1 block: 2; USP7 block: 6; USP10 block: 4

Results for C[C@H](Cc1cc2c(cc1O)OCO2)[C@@H](C)Cc1cc2c(cc1O)OCO2 ?
USP28 inh: 97*; OTUD3 inh: 93*; UCHL1 block: 25; USP7 block: 19; USP10 block: 84*

What do the screens show for `O=C(Cn1c(=O)n(-c2ccc(CC(=O)NC3CCCC3)cc2)c(=O)c2ccccc21)Nc1ccccc1[N+](=O)[O-]`?
USP28 inh: 14; OTUD3 inh: 29; UCHL1 block: 2; USP7 block: 0; USP10 block: 44*

What do the screens show for `c1ccc(COc2ncnc3scc(-c4ccccc4)c23)cc1`?
USP28 inh: 34*; OTUD3 inh: 3; UCHL1 block: 1; USP7 block: -2; USP10 block: 4

How did NS(=O)(=O)c1ccc(CNS(=O)(=O)/C=C/c2ccccc2)cc1 do in these assays?
USP28 inh: 57*; OTUD3 inh: 16; UCHL1 block: -1; USP7 block: 7; USP10 block: 3

Results for COc1ccc(OC)c2c(C)cc(N3CCN(S(=O)(=O)c4ccc5c(c4)CCCN5S(C)(=O)=O)CC3)nc12 ?
USP28 inh: 44*; OTUD3 inh: 0; UCHL1 block: 8; USP7 block: 3; USP10 block: 8

How did CCCc1nc2sc3c(NCCC(C)C)ncnc3c2c2c1CCC2 do in these assays?
USP28 inh: 29; OTUD3 inh: -15; UCHL1 block: -8; USP7 block: -3; USP10 block: -9

How did Cc1cc2c(cc1CCc1cc3c(cc1C)OCO3)OCO2 do in these assays?
USP28 inh: -2; OTUD3 inh: 0; UCHL1 block: -1; USP7 block: 2; USP10 block: 3

How did NC(=O)c1nc(-c2ccccn2)nc2c1[nH]c(=O)n2-c1ccc2c(c1)OCO2 do in these assays?
USP28 inh: 13; OTUD3 inh: 45*; UCHL1 block: 3; USP7 block: 6; USP10 block: -4

Results for Cc1ccccc1Cn1cc(SCC(=O)Nc2ccc3c(c2)OCCO3)c2ccccc21 ?
USP28 inh: 50*; OTUD3 inh: 23; UCHL1 block: 7; USP7 block: 7; USP10 block: 9

What do the screens show for `O=C1CC(c2ccco2)Cc2[nH]c(=O)c(-c3nc(-c4ccc(Cl)cc4)cs3)cc21` (stereo not given)?
USP28 inh: -5; OTUD3 inh: 38*; UCHL1 block: 13; USP7 block: 41*; USP10 block: -10

How did COc1ccc(NC(=O)c2cnc(N3CCCCC3)nc2C)cc1OC do in these assays?
USP28 inh: 44*; OTUD3 inh: -10; UCHL1 block: -3; USP7 block: -10; USP10 block: -4

Results for COc1ccc2ccccc2c1S(=O)N1CCN(Cc2ccccc2)CC1 (stereo not given) ?
USP28 inh: -10; OTUD3 inh: -7; UCHL1 block: -4; USP7 block: -2; USP10 block: -2

Results for Cc1cccn2c(=O)cc(CNc3ccc(C#N)cc3)nc12 ?
USP28 inh: -79; OTUD3 inh: -61; UCHL1 block: 0; USP7 block: 1; USP10 block: -3

What do the screens show for `O=C1CNC(=O)C(Cc2ccccc2)N1` (stereo not given)?
USP28 inh: -10; OTUD3 inh: -7; UCHL1 block: -2; USP7 block: 0; USP10 block: 0

How did O=C(c1ccc2c(c1)N(Cc1ccccc1F)C(=O)c1ccccc1S2)N1CCC2(CC1)OCCO2 do in these assays?
USP28 inh: 8; OTUD3 inh: 0; UCHL1 block: 4; USP7 block: 1; USP10 block: 0

How did COc1ccc(S(=O)(=O)N2CCN(c3nc4ccc(C)cc4cc3C#N)CC2)cc1 do in these assays?
USP28 inh: 12; OTUD3 inh: 12; UCHL1 block: 5; USP7 block: 5; USP10 block: -6

How did COCCn1c(C)cc(C(=O)CSc2ccc(Cl)cc2)c1C do in these assays?
USP28 inh: 30*; OTUD3 inh: 8; UCHL1 block: 4; USP7 block: -8; USP10 block: -1

What do the screens show for `COc1cc2c(=O)n(CCCC(=O)NCC3CCCO3)c(=O)n(CC(=O)NC3CCCCC3)c2cc1OC` (stereo not given)?
USP28 inh: 11; OTUD3 inh: 10; UCHL1 block: 0; USP7 block: 1; USP10 block: 2

Results for COc1cccc(-c2noc(CSc3nccn3-c3ccccc3)n2)c1OC ?
USP28 inh: 4; OTUD3 inh: 2; UCHL1 block: 2; USP7 block: 6; USP10 block: -1

How did O=C(Cn1c(=O)n(CC2CCC(C(=O)NC3CCCC3)CC2)c(=O)c2ccccc21)NCCC1=CCCCC1 (stereo not given) do in these assays?
USP28 inh: 2; OTUD3 inh: 22; UCHL1 block: 2; USP7 block: 6; USP10 block: 34*

How did COc1cccc(NC(=O)Cn2cc(C(=O)C3CC3)c3ccccc32)c1 do in these assays?
USP28 inh: 12; OTUD3 inh: 9; UCHL1 block: 5; USP7 block: 6; USP10 block: 3

How did Cc1cc(C)c(NC(=O)CSc2nnc(Cc3cccc4ccccc34)n2C)c(C)c1 do in these assays?
USP28 inh: 5; OTUD3 inh: 2; UCHL1 block: -2; USP7 block: -17; USP10 block: -5
